# Results: PubChem BioAssay (NCATS)
# Inconclusive results are not listed. Calls of active or inactive are those of the source. The call rests on the fitted dose curve; in most records, active means well fitted inhibition curve with a large enough effect; inconclusive means small, poorly fitted or top-dose-only effect, or effect the other way; inactive means flat fitted curve, though single readings scatter.
# Experiment: qHTS for Inhibitors of Plasmodium falciparum (GB4) proliferation (AID 504315); further: nearly all actives have a fitted effect of over 50% in size;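 on activity change, negative = inhibition: 0% = DMSO vehicle and -100% = 0.29 µM artemisinin control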
# Conditions: P. falciparum GB4 in erythrocytes, SYBR Green DNA, 72 h; series mostly up to 6.7 µM; activity change, negative = inhibition: at the top concentration
# Source text: Plasmodium falciparum is a virulent malarial parasite that kills 1-2 million people worldwide each year. Malaria not only inflicts tremendous suffering and morbidity on the human population, but has dramatically influenced the course of civilization with profound sociological and economic implications (Shah, S. 2010). Transmitted by mosquitoes, the sporozoite form of the parasite enters the blood stream to infect hepatocytes, where they become merozoites that infect red blood cells (erythrocytes). Within erythrocytes, merozoites begin a […] cycle of growth and division, after which the parasite is released to infect new red blood cells. Gametocytes, which form within erythrocytes as well, circulate in the bloodstream and are ingested by the mosquito, thereby completing the life cycle (see CDC website). To profile malarial lines for differential chemical responses and to identify inhibitors of malarial growth, an assay that measures P. falciparum growth and replication within erythrocytes was employed. This assay uses a DNA binding fluorescent dye (SYBR Green) to detect parasite DNA following cell lysis. Because mature erythrocytes lack DNA, only Plasmodium-derived DNA is detected. The P. falciparum line cp250, derived from a malarial isolate from Cambodia, (Mu, J., et al. 2010) was added to the panel of lines, Dd2, HB3, 7G8 and GB4 in this study. Laboratory of Assay Development and Screening Technology [ADST] and NIH Chemical Genomics Center [NCGC] Boston University, Chemistry Department, Center for Chemical Methodology and Library Development [CMLD-BU] NIH National Institute of Allergy and Infectious Diseases [NIAID]
# ADST Assay Protocol Summary: The 1536-well SYBR Green viability assay was based on the method of Bennett et al (2004) and described previously in 1536-well format (Yuan J., et al. 2009). For screening 3 ul culture medium was dispensed into 1536 well black clear bottom plates (Aurora Biotechnologies) using a Multidrop Combi (Thermo Fisher Scientific Inc.), 23 nL compounds in DMSO were added by a pin transfer (Cleveland, P.H. and Koutz, P.J, 2005) using a pin tool-based delivery system (Kalypsys), and 5 ul of erythrocytes infected with P. falciparum one of five lines (cp250, Dd2, HB3, 7G8 or GB4, 0.3% parasitemia, 2.5% hematocrit final concentration) were added. The plates were incubated at 37C in a humidified incubator in 5% CO2 for 72 h, and 2 ul lysis buffer (20 mM Tris HCl, 10 mM EDTA, 0.16% saponin, 1.6% triton X, 10X SYBR Green I (supplied as 10,000X final concentration by Invitrogen) was added to each well. The plates were mixed for 25 sec with gentle shaking and incubated overnight at room temperature in the dark. The following morning, fluorescence intensity at 485(14) nm excitation and 535(25) nm emission wavelengths was measured on an EnVision (Perkin Elmer) plate reader. Plate reads were normalized relative to the control inhibitor (0.29 uM artemisinin) and vehicle (DMSO) wells present on each plate and then corrected by an algorithm using vehicle-only control plates at the beginning and end of the compound plate stack. References Shah, S. (2010). The Fever: how malaria has ruled humankind for 500,000 years. New York, Sarah Crichton Books. CDC web site, http://www.cdc.gov/malaria/about/biology/index.html Mu, J., Myers, R.A., Jiang, H., Liu, S., Ricklefs, S., Waisberg, M., Chotivanich, K., Wilairatana, P., Krudsood, S., White, N.J., et Plasmodium falciparum genome-wide scans for positive selection, recombination hot spots and resistance to antimalarial drugs Nature Genetics 2010, 42, pp 268-271 Bennett TN, Paguio, M., Gligorijevic, B., Seudieu, C., Kosar, A. D., Davidson, E., and Roepe, P. D. Novel, rapid, and inexpensive cell-based quantification of antimalarial drug efficacy Antimicrobial Agents Chemother. 2004, 48(5): pp 1807-10 Yuan J, Johnson RL, Huang RL, Wichterman J, Jiang HY, Hayton K, Fidock DA, Wellems TE, Inglese J, Austin CP, Su XZ. […]
# Potency means the concentration at half of the fitted maximal effect.
Compound,"activity change, negative = inhibition",Potency
CCN(CC)CCCN=C1NC(c2ccccc2)C(C(=O)OC)=C(C)N1CC (stereo not given),1.14% (inactive),–
COC(=O)CCCC1=CC2=C(c3ccccc3)C(=O)C(C)(OC(=O)C3CCCC3)C(=O)C2=CN1Cc1ccco1 (stereo not given),-0.57% (inactive),–
CCCCCCCC1=Cc2ccccc2C(CC(C)=O)N1C(=O)OC (stereo not given),-17.3% (inactive),–
C=CCOC(=O)N[C@H](c1cccc(OC)c1)[C@H](C)C=CCC(=O)OC,0.45% (inactive),–
C#CCN1C(=O)C2(CC(C)=C[C@@H](C)O2)c2c(Br)cccc21 (stereo not given in full),-14.7% (inactive),–
CC1=C[C@@H](C)O[C@@]2(C1)C(=O)Nc1cccc(Br)c12,-7.52% (inactive),–
C=C(C(C)=O)C(O)c1ccc([N+](=O)[O-])cc1 (stereo not given),7.5% (inactive),–
C=CCN1C(=O)CC[C@@]23C1=NC(C(=O)OC)=C(C(=O)OC)[C@@H]2N(CC#CC)c1ccccc13,-5.71% (inactive),–
CCOC(=O)[C@@]1([C@@H](NC(=O)OC)c2cccc(C)c2)CCCC1=O,3.41% (inactive),–
COc1ccc2c(c1)[C@H](C=Cc1ccccc1)[C@@H]([C@H](O)CO)O2,-12.7% (inactive),–
C[C@@H]1C(c2ccccc2)CC(=O)C(=O)C[C@@H]1C(=O)N1CCCC1 (stereo not given in full),-12% (inactive),–
COCCN1C(=O)N[C@@H](CCc2ccccc2)[C@H](C(C)=O)[C@H]1C,–,inactive
C=CCC(Nc1ccc(OC)cc1)C(=O)OCC (stereo not given),–,inactive
COC(=O)C1=C(C)N(Cc2ccccc2)C(=NCCc2ccccn2)NC1c1cccc(C(F)(F)F)c1 (stereo not given),–,601 nM (active)
Cc1cccc(C)c1Nc1oc(-c2ccccc2)nc1-c1ccccc1,-7.49% (inactive),–
COC(=O)C1(C)C=C(Nc2ccc(OC)cc2)C(=O)N1c1ccc(OC)cc1 (stereo not given),6.17% (inactive),–
C=CCN1c2ccccc2[C@]23C[C@@H](C(=O)OC)N(C(=O)c4cccs4)C2=NC(C(=O)OC)=C(C(=O)OC)[C@H]13,4.75% (inactive),–
CC(=O)OC[C@H]1O[C@H](CCON=C[C@@H](C)[C@H](OCc2ccccc2)C(C)C)C=C[C@@H]1OC(C)=O,6.02% (inactive),–
COC(=O)CC=C[C@@H](C)[C@@H](C=NOC[C@@H](C)[C@H](OCc1ccccc1)C(C)C)NS(=O)(=O)c1ccc(C)cc1,6.65% (inactive),–
COC(=O)CC=C[C@H](C)[C@@H](OCc1ccccc1Br)C(C)C,7.39% (inactive),–

Compound,"activity change, negative = inhibition",Potency
O=C(NN=C1C[C@@H](O)[C@H](O)[C@H]2[C@@H]3C(=O)N(Cc4ccc5c(c4)OCO5)C(=O)[C@@H]3CC[C@H]12)OCc1ccccc1,0.653% (inactive),–
O=C(Oc1ccccc1)[C@H]1O[C@H]1c1ccccc1,-10.4% (inactive),–
CC1(OC(=O)C2CCCC2)C(=O)C=C2C=C(c3ccsc3)OC=C2C1=O (stereo not given),-5.46% (inactive),–
COC(=O)C1=C(C(=O)OC)[C@@H]2N(C)c3ccccc3[C@@]23CCC(=O)N(CC(C)C)C3=N1,-7.35% (inactive),–
C=CCOC(=O)C(C(C)=O)[C@@H](NC(=O)OC)c1ccc(F)cc1 (stereo not given in full),5.52% (inactive),–
CCN1C(=O)NC(c2cccc(F)c2)C(C(C)=O)=C1C (stereo not given),14.7% (inactive),–
COC(=O)[C@H]1[C@@H](c2ccccc2)NC(=O)N(Cc2ccccc2)[C@@H]1C,11.7% (inactive),–
C[C@H](ON=C1[C@H]2CCn3c(=O)n(-c4ccccc4)c(=O)n3[C@@H]2[C@H](O)[C@@H]2O[C@H]12)c1cn([C@H](CO)Cc2ccccc2)nn1,-0.475% (inactive),–
COc1cccc([C@@H]2Oc3ccc(Br)cc3C(=O)[C@@H]2OC(=O)N[C@H](C)C2CCCCC2)c1,-5.43% (inactive),–
COc1ccc(-c2nc(-c3ccccc3)oc2NC2CCCCC2)cc1,10.2% (inactive),–
CC(=O)OC[C@H]1O[C@H](CC=NOC[C@@H](O)COCc2ccco2)C=C[C@H]1OC(C)=O,1.91% (inactive),–
COC(=O)CCCC1=CC2=CC(=O)C(C)(OC(=O)c3cccs3)C(=O)C2=CN1C1CC1 (stereo not given),–,inactive
CCOC(=O)C1=CN(CCC=C(C)C)C(=O)N(C(C)=O)C1c1ccccc1 (stereo not given),-7.55% (inactive),–
COc1ccc(COC(=O)NN=C2C[C@@H](O)[C@@H](O)[C@@H]3[C@H]4C(=O)N(C[C@@H]5CCCO5)C(=O)[C@@H]4CC[C@@H]23)cc1,11.1% (inactive),–
C=CCOC(=O)N[C@@H](c1coc2ccccc2c1=O)[C@@H](C)C=CCC(=O)OC,0.629% (inactive),–
COC(=O)N1C(C)=Cc2ccccc2C1CC(C)=O (stereo not given),–,inactive
C=CCCN1C(=O)NC(c2ccccc2)C(C(=O)OC)=C1C (stereo not given),7.27% (inactive),–
C=CCOC(=O)[C@H](O)[C@@H](O)C(=O)OCC=C,14.6% (inactive),–
O=c1oc2ccccc2c2c1[C@H]1O[C@](c3ccsc3)(Cc3c1ccc1ccccc31)O2,-4.25% (inactive),–
C=CCOC(=O)N[C@H](C(C(=O)OC)=C(C)NCc1ccccc1)c1ccc2c(c1)OCO2,-0.963% (inactive),–
